# The supplement of paper PMC4723716
# System: Plasmodium falciparum NF54 gametocytes
# Experiment: viability index relative to DMSO control (fraction); higher = less gametocyte killing
# Conditions: gametocyte stage: Stage III viability index; 12.5 µM; incubation time: 72 h
# Outline: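 The viability index expresses each well's gametocyte particle count relative to the plate mean of solvent-only wells. Stage I–V P. falciparum NF54 gametocytes (0.50% gametocytemia, 1.25% hematocrit, 40 µl of serum-containing medium) were exposed to compound at 12.5 µM for 72 hr at 37°C under low oxygen in 384-well plates. They were stained for 20 min with 5 µl of 5 µM MitoTracker Red CMXRos, and 5 µl was then transferred into 40 µl of 500 nM dye in serum-free medium for imaging of three fields 30 min later.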
row,SMILES,viability index
1,COc1cccc(Cn2c(Oc3ccccc3)nc3c2c(=O)n(C)c(=O)n3C)c1,0.993
2,COc1ccc(NC(=O)C2c3ccccc3C(=O)N(CC(C)C)C2c2cccs2)cc1Cl (stereo not drawn),0.0636
3,COc1cc2cc(C(=O)Nc3ccccc3)c(N)nc2cc1OC,0.727
4,CC(=O)c1ccc(NC(=O)CSc2nc(-c3ccccc3Cl)ns2)cc1,0.308
5,O=C(c1ccccc1F)N(Cc1ccc(Cl)cc1)c1ccccn1,0.997
6,CCN(CC)c1cc(C)c2cc(NC(=O)c3cccc(OC)c3)ccc2n1,0.864
7,CCCN(CCC)CCCNC(=O)c1cc2c(-c3ccc(OC)c(OC)c3)nn(C)c2s1,0.996
8,COCCNC(=O)c1ccc(OC2CCN(Cc3ccc(F)c(F)c3)CC2)c(Cl)c1,1.07
9,O=C(Nc1ccc(-c2nc3cc4ccccc4cc3[nH]2)cc1)c1cccc(Br)c1,0.851
10,CC(C)c1ccc(CNCC(O)c2ccccc2)cc1 (stereo not drawn),0.492
11,COc1ccc(C2=C(c3ccc(OC)cc3)C3(c4ccccc4)C(=O)C2(c2ccccc2)C2C(=O)N(c4ccc(C)cc4)C(=O)C23)cc1 (stereo not drawn),0.949
12,COc1cccc(C2(C)Nc3ccccc3-c3nc4ccccc4n32)c1 (stereo not drawn),0.198
13,CCOc1ccc2nc(C)cc(Nc3ccc(Br)cc3)c2c1,0.828
14,Cc1ccc(C)c(Cn2c(N3CCC(C(=O)NCc4cccs4)CC3)nc3ccccc32)c1,0.438
15,COc1cccc(C(=O)Nc2ccc(-c3nc4ccccc4[nH]3)cc2)c1,0.852
16,CCOC(=O)C1CCN(C(=O)CN2C(=O)c3ccccc3C2c2c[nH]c3ccccc23)CC1 (stereo not drawn),1.14
17,O=C1c2ccccc2-c2nnc(-c3ccc(Br)cc3)cc21,0.783
18,Oc1c2c(nc3ccccc13)CCCC2,0.985
19,CCCCCCc1cc2cc(-c3nc4ccccc4[nH]3)c(=Nc3ccccc3C)oc2cc1O,0.501
20,O=C(NC(c1ccccc1)c1ccc2cccnc2c1O)c1ccccc1 (stereo not drawn),0.0453

row,SMILES,viability index
1,COc1cc(C(=O)ON=C(N)Cc2cccc3ccccc23)cc(OC)c1OC,0.157
2,CCOC(=O)C1(Cc2ccccc2)CCN(Cc2cccc(OC)c2O)CC1,0.404
3,O=C(O)C1Cc2c([nH]c3ccccc23)C(c2ccc(Cl)cc2Cl)N1 (stereo not drawn),1.08
4,Cc1ccc(C)c(-c2csc(Nc3ccc(C)c(C)c3)n2)c1,0.82
5,CCc1ccc(Nc2cc(C)c3ccc(O)cc3n2)cc1,0.706
6,COc1ccc(-c2nonc2NC(=O)c2cccc(C)c2)cc1OC,0.571
7,CCN1CCN(c2c(C(=O)c3ccccc3)cnc3cc(OC)c(OC)cc23)CC1,1.22
8,CCCOCc1cc(CN2CCN(c3cccc(Cl)c3)CC2)c(O)c2ncccc12,0.0244
9,CCOc1ccc2nc(C)cc(Nc3ccc(N(C)C)cc3)c2c1,0.868
10,Cc1ccc(Cn2c(N3CCC(C(=O)NCc4cccs4)CC3)nc3ccccc32)cc1,0.545
11,CC1CCN(Cc2ccc(NC(=O)c3cc4ccc5cccnc5c4[nH]3)cc2)CC1,0.902
12,Cc1cccc(-n2ncc3c(=O)[nH]c(-n4nc(C)cc4NC(=O)c4cc5ccccc5o4)nc32)c1,0.792
13,CCOc1cc2c(cc1OCC)C(c1cc(Cl)ccc1O)NCC2 (stereo not drawn),0.488
14,COC(=O)c1ccc(Cl)c2c1C1C=CCC1C(c1cccc3ccccc13)N2 (stereo not drawn),1.14
15,O=C(Nc1ccc(N2CCCCC2)c(Cl)c1)c1ccc(Br)o1,0.762
16,CN(C)c1ccc(-c2nc3cc(N)ccc3[nH]2)cc1,0.962
17,COc1ccc2nc(C)cc(Nc3ccccc3O)c2c1,1.04
18,COc1cccc(Nc2nc(N)c3ccccc3n2)c1,0.786
19,O=C(CSc1ccc2nnc(-c3cccc(F)c3)n2n1)Nc1ccc2c(c1)OCO2,1.16

# Same assay, conditions: gametocyte stage: Stage IV viability index; 12.5 µM; incubation time: 72 h
row,SMILES,viability index
1,COc1cccc(Cn2c(Oc3ccccc3)nc3c2c(=O)n(C)c(=O)n3C)c1,1.06
2,COc1ccc(NC(=O)C2c3ccccc3C(=O)N(CC(C)C)C2c2cccs2)cc1Cl (stereo not drawn),0.24
3,COc1cc2cc(C(=O)Nc3ccccc3)c(N)nc2cc1OC,0.86
4,CC(=O)c1ccc(NC(=O)CSc2nc(-c3ccccc3Cl)ns2)cc1,0.62
5,O=C(c1ccccc1F)N(Cc1ccc(Cl)cc1)c1ccccn1,0.93
6,CCN(CC)c1cc(C)c2cc(NC(=O)c3cccc(OC)c3)ccc2n1,0.967
7,CCCN(CCC)CCCNC(=O)c1cc2c(-c3ccc(OC)c(OC)c3)nn(C)c2s1,0.954
8,COCCNC(=O)c1ccc(OC2CCN(Cc3ccc(F)c(F)c3)CC2)c(Cl)c1,0.979
9,O=C(Nc1ccc(-c2nc3cc4ccccc4cc3[nH]2)cc1)c1cccc(Br)c1,0.873
10,CC(C)c1ccc(CNCC(O)c2ccccc2)cc1 (stereo not drawn),0.568
11,COc1ccc(C2=C(c3ccc(OC)cc3)C3(c4ccccc4)C(=O)C2(c2ccccc2)C2C(=O)N(c4ccc(C)cc4)C(=O)C23)cc1 (stereo not drawn),1.02
12,COc1cccc(C2(C)Nc3ccccc3-c3nc4ccccc4n32)c1 (stereo not drawn),0.465
13,CCOc1ccc2nc(C)cc(Nc3ccc(Br)cc3)c2c1,0.851
14,Cc1ccc(C)c(Cn2c(N3CCC(C(=O)NCc4cccs4)CC3)nc3ccccc32)c1,0.342
15,COc1cccc(C(=O)Nc2ccc(-c3nc4ccccc4[nH]3)cc2)c1,1.03
16,CCOC(=O)C1CCN(C(=O)CN2C(=O)c3ccccc3C2c2c[nH]c3ccccc23)CC1 (stereo not drawn),1.13
17,O=C1c2ccccc2-c2nnc(-c3ccc(Br)cc3)cc21,0.873
18,Oc1c2c(nc3ccccc13)CCCC2,0.87
19,CCCCCCc1cc2cc(-c3nc4ccccc4[nH]3)c(=Nc3ccccc3C)oc2cc1O,0.601
20,O=C(NC(c1ccccc1)c1ccc2cccnc2c1O)c1ccccc1 (stereo not drawn),0.103

row,SMILES,viability index
1,COc1cc(C(=O)ON=C(N)Cc2cccc3ccccc23)cc(OC)c1OC,0.12
2,CCOC(=O)C1(Cc2ccccc2)CCN(Cc2cccc(OC)c2O)CC1,0.522
3,O=C(O)C1Cc2c([nH]c3ccccc23)C(c2ccc(Cl)cc2Cl)N1 (stereo not drawn),1.05
4,Cc1ccc(C)c(-c2csc(Nc3ccc(C)c(C)c3)n2)c1,0.639
5,CCc1ccc(Nc2cc(C)c3ccc(O)cc3n2)cc1,0.827
6,COc1ccc(-c2nonc2NC(=O)c2cccc(C)c2)cc1OC,0.769
7,CCN1CCN(c2c(C(=O)c3ccccc3)cnc3cc(OC)c(OC)cc23)CC1,1
8,CCCOCc1cc(CN2CCN(c3cccc(Cl)c3)CC2)c(O)c2ncccc12,0.0127
9,CCOc1ccc2nc(C)cc(Nc3ccc(N(C)C)cc3)c2c1,0.943
10,Cc1ccc(Cn2c(N3CCC(C(=O)NCc4cccs4)CC3)nc3ccccc32)cc1,0.544
11,CC1CCN(Cc2ccc(NC(=O)c3cc4ccc5cccnc5c4[nH]3)cc2)CC1,0.954
12,Cc1cccc(-n2ncc3c(=O)[nH]c(-n4nc(C)cc4NC(=O)c4cc5ccccc5o4)nc32)c1,0.9
13,CCOc1cc2c(cc1OCC)C(c1cc(Cl)ccc1O)NCC2 (stereo not drawn),0.532
14,COC(=O)c1ccc(Cl)c2c1C1C=CCC1C(c1cccc3ccccc13)N2 (stereo not drawn),0.962
15,O=C(Nc1ccc(N2CCCCC2)c(Cl)c1)c1ccc(Br)o1,0.787
16,CN(C)c1ccc(-c2nc3cc(N)ccc3[nH]2)cc1,0.939
17,COc1ccc2nc(C)cc(Nc3ccccc3O)c2c1,1.09
18,COc1cccc(Nc2nc(N)c3ccccc3n2)c1,0.797
19,O=C(CSc1ccc2nnc(-c3cccc(F)c3)n2n1)Nc1ccc2c(c1)OCO2,1.16
